# Results reported in the supplement of paper PMC9135407.
# “And” between values parts separate entries of the source, which are not always exact repeats. Equal entries are not always repeated. Structures can show the parent of a compound that is named as a salt. Out of some 5,800 compounds screened, about 620 (11%) showed activity. This is one part of a sample in which actives are shown more often than they occur. A number with no mark means an inactive call.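 How the source made its calls: active = score above a cut-off or among the top three wells of a plate; in these data no inactive exceeds 0.85.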
# Tested on: primary human hepatic stellate cells (donor 1)
# Assay: scaled lipid accumulation score (0 = DMSO-like, 1 = nortriptyline-like); higher = stronger HSC inactivation (lipid re-accumulation), active = hit call of the paper
# Conditions: 48 h
# [1] = library stock concentration: 1 mM
# [2] = library stock concentration: 10 mM
# [3] = library stock concentration: 3.33 mM
# [4] = library stock concentration: 400 uM
# [5] = library stock concentration: 2 mM
# [6] = library stock concentration: 80 uM
compound,measurement,setting,value
CCCCCCCCCCCCCCCC(=O)NCCc1ccc(O)c(O)c1 [N-Palmitoyl Dopamine],scaled lipid accumulation score,[1],≤ 0
CC[C@]1(O)C[C@@H]2CN(CCc3c([nH]c4ccccc34)[C@@](C(=O)OC)(c3cc4c(cc3OC)N(C)[C@@H]3C45CCN4CC=C[C@](CC)([C@H]45)[C@H](OC(C)=O)[C@]3(O)C(=O)OC)C2)C1 (some centres not stated) [Vinblastine],scaled lipid accumulation score,[2],0.956 (active)
CC[C@]1(O)C[C@@H]2CN(CCc3c([nH]c4ccccc34)[C@@](C(=O)OC)(c3cc4c(cc3OC)N(C)[C@H]3[C@@](O)(C(=O)OC)[C@H](OC(C)=O)[C@]5(CC)C=CCN6CC[C@]43[C@@H]65)C2)C1 [Vinblastine],scaled lipid accumulation score,[3],0.782
CCCCC[C@@H](O)/C=C/[C@H]1[C@H](C/C=C\CCCC(=O)O)C(=O)C[C@@H]1O [ent-Prostaglandin E2],scaled lipid accumulation score,[1],≤ 0
CC(C)=CC[C@@H](O)C1=CC(=O)c2c(O)ccc(O)c2C1=O [Shikonin],scaled lipid accumulation score,library stock concentration: 6.9 mM,0.554
same,scaled lipid accumulation score,library stock concentration: 17.3 mM,≤ -0.012
CCCCC[C@H](O)/C=C/[C@H]1[C@H](O)CC(=O)[C@@H]1C/C=C\CCCC(=O)NCCO [Prostaglandin E2 Ethanolamide],scaled lipid accumulation score,[1],≤ 0
CC(C1=C(CCN(C)C)Cc2ccccc21)c1ccccn1 (stereo in doubt) [(S)-(+)-Dimethindene maleate],scaled lipid accumulation score,[2],0.162
CCCCCC(O)/C=C/C=O (configuration not stated) [4-hydroxy Nonenal],scaled lipid accumulation score,[1],≤ 0
Cc1cc(C(=O)Nc2cc(Nc3ccc4c(/C=C/c5ccccn5)n[nH]c4c3)ccc2F)n(C)n1 [listing 1 of 2 here],scaled lipid accumulation score,[4],0.035
same,scaled lipid accumulation score,[5],0.724
Cc1cc(C(=O)Nc2cc(Nc3ccc4c(/C=C/c5ccccn5)n[nH]c4c3)ccc2F)n(C)n1 [listing 2 of 2 here],scaled lipid accumulation score,[2],1.61 (active)
CNC(=O)c1ccccc1Sc1ccc2c(/C=C/c3ccccn3)n[nH]c2c1 [Axitinib],scaled lipid accumulation score,[6],≤ -0.001
same,scaled lipid accumulation score,[4],≤ -0.001
same,scaled lipid accumulation score,[5],≤ -0.001
same,scaled lipid accumulation score,[3],≤ 0
same,scaled lipid accumulation score,[2],≤ 0 and ≤ -0.001
CNC(=O)c1ccccc1Sc1ccc2c(/C=C/c3ccccn3)n[nH]c2c1,scaled lipid accumulation score,[4],0.07
same,scaled lipid accumulation score,[5],≤ -0.005
same,scaled lipid accumulation score,[2],0.024
CCCCC[C@H](O)CC[C@@H]1[C@H]2Cc3cccc(OCC(=O)O)c3C[C@H]2C[C@H]1O [Treprostinil],scaled lipid accumulation score,[1],0.05
CCCC(=O)[O-].[Na+] [Sodium Butyrate],scaled lipid accumulation score,[1],≤ 0
CCCCCCCCCCOCCC(=O)O [4-Oxatetradecanoic acid],scaled lipid accumulation score,[1],0.156
C1=N/C2=N/c3ccc(OCCN4CCCC4)c(c3)COC/C=C/COCc3cccc(c3)C(=C1)N2 [Pacritinib],scaled lipid accumulation score,[6],0.184
same,scaled lipid accumulation score,[4],0.686
same,scaled lipid accumulation score,[5],0.473
C1=N/C2=N/c3ccc(OCCN4CCCC4)c(c3)COC/C=C/COCc3cccc(c3)C(=C1)N2 [Pacritinib (SB1518)],scaled lipid accumulation score,[3],0.536
same,scaled lipid accumulation score,[2],0.41
C1=CCOCc2cc(ccc2OCCN2CCCC2)Nc2nccc(n2)-c2cccc(c2)COC1 [Pacritinib],scaled lipid accumulation score,[2],0.932 (active)
Cn1c(N2CCCCS2(=O)=O)nc(C(=O)NCc2ccc(F)cc2)c(O)c1=O,scaled lipid accumulation score,[3],0.024
same,scaled lipid accumulation score,[2],≤ 0
NCCNc1ncc(C(N)=O)c(Nc2cccc(C(F)(F)F)c2)n1 [Syk Inhibitor II],scaled lipid accumulation score,[3],0.589
CC1c2ccccc2CN1CC1=NCCN1 (configuration not stated),scaled lipid accumulation score,[2],0.014
CCCCC[C@H](O)/C=C/[C@H]1C2COC(C2)[C@@H]1C/C=C/CCCC(=O)O (some centres not stated),scaled lipid accumulation score,[1],≤ 0
CC[C@@H](C)Nc1cc(C(=O)NC2CC3CCC(C2)N3c2ccc(C(=O)C3CC3)cn2)c(C)cc1C(N)=O (some centres not stated),scaled lipid accumulation score,[2],0.853 (active)
CC[C@@H](C)Nc1cc(C(=O)N[C@H]2C[C@H]3CC[C@@H](C2)N3c2ccc(C(=O)C3CC3)cn2)c(C)cc1C(N)=O,scaled lipid accumulation score,[3],0.762
NC(=O)c1ccc[n+]([C@@H]2O[C@H](COP(=O)([O-])OP(=O)(O)OC[C@H]3O[C@@H](n4cnc5c(N)ncnc54)[C@H](OP(=O)(O)O)[C@@H]3O)[C@@H](O)[C@H]2O)c1 [Sodium beta-nicotinamide adenine dinucleotide phosphate],scaled lipid accumulation score,[2],≤ -0.027
CC1Nc2ccc(Cl)cc2S(=O)(=O)N1 (configuration not stated),scaled lipid accumulation score,[2],≤ -0.006
CC(=O)c1ncc([C@@H](O)[C@H](O)[C@H](O)CO)[nH]1 [2-Acetyl-5-tetrahydroxybutyl Imidazole],scaled lipid accumulation score,[1],≤ 0
COc1ccc(/C=C/c2nc(NCCCN(C)C)c3ccccc3n2)cc1,scaled lipid accumulation score,[2],0.387
Cc1[nH]c2ccccc2c1CCNCc1ccc(/C=C/C(=O)NO)cc1 [Panobinostat (LBH589)],scaled lipid accumulation score,[3],0.728
same,scaled lipid accumulation score,[2],0.587
O=c1cc(N2CCOCC2)oc2c(-c3ccccc3)cccc12,scaled lipid accumulation score,[1],0.001
same,scaled lipid accumulation score,[3],≤ 0
same,scaled lipid accumulation score,[2],≤ 0 and 0.005
same,scaled lipid accumulation score,library stock concentration: 16.3 mM,≤ -0.012
O=c1cc(N2CCNCC2)oc2c(-c3ccccc3)cccc12 [listing 1 of 2 here],scaled lipid accumulation score,[3],0.39
"O=c1cc(N2CCOCC2)oc2c(-c3ccccc3)cccc12 [LY-294,002 hydrochloride]",scaled lipid accumulation score,[2],0.089
O=c1cc(N2CCNCC2)oc2c(-c3ccccc3)cccc12 [listing 2 of 2 here],scaled lipid accumulation score,[2],1.28 (active)
CC[C@]1(O)C[C@H]2CN(CCc3c([nH]c4ccccc34)[C@@](C(=O)OC)(c3cc4c(cc3OC)N(C)[C@H]3[C@@](O)(C(=O)OC)[C@H](OC(C)=O)[C@]5(CC)C=CCN6CC[C@]43[C@@H]65)C2)C1.O=S(=O)(O)O [Vinblastine sulfate],scaled lipid accumulation score,[2],1.67 (active)
CCC1(O)CC2CN(CCc3c([nH]c4ccccc34)[C@@](C(=O)OC)(c3cc4c(cc3OC)N(C)C3[C@]45CCN4CC=C[C@@](CC)([C@@H](OC(C)=O)[C@]3(O)C(=O)OC)[C@H]45)C2)C1.O=S(=O)(O)O (some centres not stated) [Vinblastine sulfate salt],scaled lipid accumulation score,[2],0.877 (active)
CCCCCCCCCCCCCCCCCC(=O)OC(CC(=O)O)C[N+](C)(C)C (racemic) [DL-Stearoylcarnitine chloride],scaled lipid accumulation score,[2],0.037
CCCCCCCCCCCCCCCC(=O)OC[C@H](O)[C@H]1OC(=O)C(O)=C1O [Ascorbyl palmitate],scaled lipid accumulation score,library stock concentration: 4.8 mM,0.002
CC(=O)N[C@@H](CCC(=O)O)C(=O)O [Acetylglutamic acid],scaled lipid accumulation score,[2],≤ 0
CCCCN1CCCC1CNC(=O)c1cc(C#N)c2ccccc2c1OC (configuration not stated) [Nafadotride],scaled lipid accumulation score,[2],0.668 and 0.214
CS(=O)(=O)c1ccc(-c2nc(-c3ccc(F)cc3)c(-c3ccncc3)[nH]2)cc1,scaled lipid accumulation score,[3],≤ 0
CN(C)CC[C@@H](c1ccc(Br)cc1)c1ccccn1,scaled lipid accumulation score,[2],≤ 0
O=C1NCCc2[nH]c(-c3ccncc3)cc21,scaled lipid accumulation score,[6],≤ -0.016
same,scaled lipid accumulation score,[4],0.1
same,scaled lipid accumulation score,[5],0.125
same,scaled lipid accumulation score,[3],≤ 0
same,scaled lipid accumulation score,[2],0.19
CCCCCCCCCCCCCC(=O)O [Myristic Acid],scaled lipid accumulation score,[1],≤ 0
c1nc2c(NC3CCCCC3)nc(Nc3ccc(N4CCOCC4)cc3)nc2[nH]1 [Reversine],scaled lipid accumulation score,[3],≤ 0
c1cn2cc(-c3ccc4cn[nH]c4c3)nc(Nc3ccc(N4CCOCC4)cc3)c2n1,scaled lipid accumulation score,[3],1.04 (active)
same,scaled lipid accumulation score,[2],0.944 (active)
Cc1cc(N2CCOCC2)ccc1Nc1nc(NC2CCCCC2)c2[nH]cnc2n1,scaled lipid accumulation score,[3],0.091
same,scaled lipid accumulation score,[2],≤ 0
c1cn2cc(-c3ccc4cn[nH]c4c3)nc(Nc3ccc(N4CCOCC4)cc3)c2n1 [Entospletinib] [listing 1 of 2 here],scaled lipid accumulation score,[5],1.2 (active)
same,scaled lipid accumulation score,[2],1.21 (active)
c1cn2cc(-c3ccc4cn[nH]c4c3)nc(Nc3ccc(N4CCOCC4)cc3)c2n1 [Entospletinib] [listing 2 of 2 here],scaled lipid accumulation score,[6],≤ 0
same,scaled lipid accumulation score,[4],0.023
Cn1c(=O)c(-c2c(Cl)cccc2Cl)cc2cnc(Nc3ccc(N4CCOCC4)cc3)nc21,scaled lipid accumulation score,[2],≤ 0
C[N+](C)(C)CCOP(=O)(O)OP(=O)([O-])OC[C@H]1O[C@@H](n2ccc(N)nc2=O)[C@H](O)[C@@H]1O [Cytidine 5'-diphosphocholine sodium salt hydrate],scaled lipid accumulation score,[2],≤ -0.07
C[N+](C)(C)CCOP(=O)(O)OP(=O)([O-])OC[C@H]1O[C@@H](n2ccc(N)nc2=O)[C@H](O)[C@@H]1O [Citicoline],scaled lipid accumulation score,[2],≤ -0.027
CO[C@H]1C=C[C@@]23c4cc5c(cc4CN(C[C@@H]2O)[C@H]3C1)OCO5 [Crinamine],scaled lipid accumulation score,[2],0.74
Cc1ccc(Nc2cc(-c3cccc(N4C(=O)c5ccccc5C4=O)c3)ncn2)cc1NS(C)(=O)=O,scaled lipid accumulation score,[6],0.083
same,scaled lipid accumulation score,[4],≤ -0.016
same,scaled lipid accumulation score,[5],≤ -0.016
same,scaled lipid accumulation score,[2],0.08
CCCCCC(O)/C=C/C1C(O)CC(O)C1CCCCC(CC(=O)O)OC (stereo not drawn) [3-methoxy Prostaglandin F1.alpha.],scaled lipid accumulation score,[1],≤ 0
CCCCCCCCCCCCCCC(=O)N[C@H]1CCOC1=O [N-pentadecanoyl-L-Homoserine lactone],scaled lipid accumulation score,[1],≤ 0
c1ccc2c(c1)CCC[C@H]2Nc1nc2ccccc2[nH]1 [NS8593 hydrochloride],scaled lipid accumulation score,[2],0.362
CCCCNC(=O)NS(=O)(=O)c1ccc(CO)cc1 [4-hydroxy Tolbutamide],scaled lipid accumulation score,[1],0.012
COc1ccc(NS(=O)(=O)c2sc3ccc(Cl)cc3c2C)cc1N1CCNCC1 [listing 1 of 2 here],scaled lipid accumulation score,[2],1.31 (active)
COc1ccc(NS(=O)(=O)c2ccc(I)cc2)cc1N1CCN(C)CC1,scaled lipid accumulation score,[2],0.604
COc1ccc(NS(=O)(=O)c2sc3ccc(Cl)cc3c2C)cc1N1CCNCC1 [listing 2 of 2 here],scaled lipid accumulation score,[3],0.383
